The results in this text go back to PubChem BioAssay.

SMILES strings stand for the structures.

The subject of this experiment is wheat germ agglutinin (Triticum aestivum), Alexa647-labelled. In words: Alexa647-WGA lectin binding to printed small molecules – biochemical, small-molecule microarray, 635/667 nm fluorescence, artefact control for SMM control-protein annotation, profiling panel (AID 1140).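 Note: score merges 667 nm feature emission with signal to noise over triplicate slides.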 Conditions: WGA-A647 binding, 635 nm fluorescence, higher = more signal.
`CSCC[C@@H]1NC(=O)CC=C[C@@H](C)COC(=O)[C@H](C)COC1=O` came in with a composite z-score of -0.663.

Molecule `CC1(C)O[C@H]2O[C@H]([C@H](O)CON=C3[C@H]4CCn5c(=O)n(-c6ccccc6)c(=O)n5[C@H]4[C@H](O)[C@@H]4O[C@H]34)[C@H](O)[C@H]2O1` had a composite z-score of 0.0136.

On to `COc1cccc([C@H]2Oc3ccc(OC)cc3C(=NO[C@@H](C)c3cc(-c4c(C)cc(C)cc4C)no3)[C@@H]2O)c1`, for which the composite z-score is -0.52.

Molecule `CC(=O)OC[C@H]1O[C@H](C#CCCc2ccccc2)C=C[C@@H]1OC(C)=O` showed a composite z-score of -0.225.

`CC(C)=CCCC(C)=CCON=C1C[C@@H](O)[C@@H](O)[C@@H]2[C@@H]3C(=O)N(C4CCCCC4)C(=O)[C@@H]3CC[C@H]12`: the composite z-score was -0.0924.

On to `COC(=O)[C@H](C)NC(=O)CCC1CC(OC(=O)NCc2ccc3c(c2)OCO3)CC2(CCCC(COC(=O)NCCc3ccc(Cl)cc3)O2)O1` (stereo partly specified), for which the composite z-score is 0.268.

For `COC(=O)[C@H](C)NC(=O)CCC1CC(OC(=O)NCCc2ccc(F)cc2)CC2(CCCC(COC(=O)NCC3CCCCC3)O2)O1` (stereo partly specified), the composite z-score turned out to be 0.804.

As for `CCN1C(=O)[C@H]2[C@H]3[C@H](O)[C@H](O)CC(=NO[C@H](C)c4cn([C@H](CO)Cc5ccccc5)nn4)[C@@H]3CC[C@H]2C1=O`, the composite z-score worked out at 1.15.

As for `CCN1C(C)=C(C(=O)OC)[C@@H](c2ccccc2)N2C(=O)[C@](O)(C(=O)OC)CC(C(C)=O)=C12`, the composite z-score was 0.278.

Molecule `C=CC[C@@H]1C=C[C@H](ON=C(C)CCN2CCCCc3nc(C)c(C)cc32)[C@@H](CO)O1` displayed a composite z-score of 0.607.

On to `CC(C)=NOC(C)CN1CCCCc2nc(C)c(C)cc21` (stereo unspecified), for which the composite z-score was -0.0583.

With `CCOC(=O)[C@H](Cc1ccccc1)NC(=O)CCC1CC(OC(=O)NCCc2ccc(F)cc2)CC2(CCCC(COC(=O)NCCOc3ccccc3)O2)O1` (stereo partly specified), the composite z-score was found to be 0.362.

`Cc1ccc(S(=O)(=O)N[C@@H]2COC(=O)CC=C[C@@H](C)[C@H](NS(=O)(=O)c3ccc(C)cc3)COC(=O)[C@H](C)NC(=O)CC=C[C@H]2C)cc1` came in with a composite z-score of 0.0658.

With `CCOC(=O)CCN1C(=O)[C@H]2[C@H]3[C@H](O)[C@H](O)CC(=NOCC(C)C)[C@@H]3CC[C@H]2C1=O`, the composite z-score is 0.0456.

Take `CC(=O)OC[C@H]1O[C@H](CCON=C(C)CCN2CCCc3nc(C)c(C)cc32)C=C[C@@H]1OC(C)=O`: the composite z-score was found to be 0.0722.

`Cc1cc2c(nc1C)CCCCN2CC(O)CN1CCCc2nc(-c3ccc(Br)cc3)ccc21` (stereo unspecified): the composite z-score was found to be 0.765.

`CC(C)(C)N1C(=O)[C@H]2[C@@H]3C(=CC[C@H]2C1=O)C(=O)[C@H]1O[C@H]1[C@H]3O` gave a composite z-score of 0.844.

Regarding `CC(CCN1CCCc2nc(C)c(C)cc21)=NOC[C@@H](C)[C@H](OCc1ccccc1)C(C)C`, the composite z-score is -0.606.

`CON=C(C)CCC(=O)OC[C@H]1O[C@H](C#Cc2ccccc2)C=C[C@@H]1Oc1ccc(C)cc1`: the composite z-score amounted to 0.279.

In turn, `C[C@@H]1CC[C@@H](C(=O)O)N[C@H]1c1cccc(N2CCOCC2)c1` showed a composite z-score of 0.227.

As for `O=C1C2=CC[C@H]3C(=O)N(C4CCCCC4)C(=O)[C@H]3[C@H]2[C@H](O)[C@@H]2O[C@H]12`, the composite z-score is -0.685.

In turn, `CCOC(=O)[C@H](Cc1ccccc1)NC(=O)CCC1CC(OC(=O)NCCc2ccc(F)cc2)CC2(CCCC(COC(=O)NCc3cccc(C(F)(F)F)c3)O2)O1` (stereo partly specified) gave a composite z-score of 0.502.

As to `O=C1[C@H]2[C@H]3[C@H](O)[C@H](O)CC(=NO[C@@H]4O[C@H](CO)[C@@H](O)[C@H](O)[C@H]4O)[C@H]3CC[C@H]2C(=O)N1C[C@@H]1CCCO1`, the composite z-score was -0.442.

With `CC(CCC(=O)OC[C@H]1O[C@H](C#Cc2ccccc2)C=C[C@@H]1Oc1ccc(C)cc1)=NOC[C@@H](C)[C@H](OCc1ccccc1)C(C)C`, the composite z-score is -0.726.

`C[C@@H]1CC[C@H]2C(=O)OC(Cc3ccccc3)CN2[C@H]1c1ccc(Br)cc1` (stereo partly specified) showed a composite z-score of 0.339.

In the case of `COC(=O)CC=C[C@@H](C)[C@@H](C=NOC[C@@H](O)COCc1ccco1)OC`, the composite z-score is -0.83.

For `CCc1cc2c(nc1CC)CCN(CCC(C)=NOC[C@@H](C)[C@H](OCc1ccccc1)C(C)C)C2`, the composite z-score is -0.323.

With `O=C1C2=CC[C@H]3C(=O)N(C[C@@H]4CCCO4)C(=O)[C@H]3[C@H]2[C@H](O)[C@@H]2O[C@H]12`, the composite z-score is -0.153.

Molecule `CCOC(=O)CCN1C(=O)[C@H]2[C@H]3[C@H](O)[C@H](O)CC(=NNC(=O)OCC)[C@H]3CC[C@H]2C1=O` showed a composite z-score of -0.656.

Consider `COc1ccc2c(c1)O[C@@H](c1cccc(C(F)(F)F)c1)[C@H](O)C2=O`, for which the composite z-score turned out to be 0.408.

In the case of `COC(=O)CC=C[C@@H](C)[C@@H](C=NOC(C)CN1CCCCc2nc(C)c(C)cc21)NS(=O)(=O)c1ccc(C)cc1` (stereo partly specified), the composite z-score was 0.0721.
